This is part of a sample that, as a whole, favours compounds with a hit. Of some 79,000 tested, about 15% had one in any assay. Values without a mark were called inactive. Activity calls are given as the source filed them. No stated cut-off is given here; in the data, active means growth inhibition above about 70%; inactive means the rest.
experiment: NCI Yeast Anticancer Drug Screen. Data for the bub3 strain (AID 167); details: S. cerevisiae bub3 mutant strain, at 50.0 µM, stronger effect = higher value
How it was run: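 Compounds were applied to a genetically altered yeast strain carrying a cell-cycle control defect. Growth inhibition was scored against vehicle-treated controls.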

Compound	growth inhibition
COc1ccc2c3c1OC1C(O)C=CC4C(C2)N(N=O)CCC341 (centres undefined)	5.25%
CCN(CC)C1CCCCC1	-0.9%
COc1ccc2c(c1OC(C)=O)-c1cc(OC(C)=O)cc3c1C(C2)NCC3 (centres undefined)	1.9%
CC1(C)N=C(N)N=C(N)N1c1ccc(OCCOc2ccc(S(=O)(=O)F)cc2)cc1	-10.7%
C[N+](C)(Cc1ccc([N+](=O)[O-])cc1)c1ccc(N(CCCl)CCCl)cc1	-21.8%
[Cl][Pt]([Cl])[Cl].[NH-]C1CN2CCC1CC2 (centres undefined)	2.2%
[CH3][Sn]([CH3])([Br])[CH2]CCCBr	99.1% (active)
CCCCCCCCCCCCCCCCP(=O)(O)OP(=O)(O)OCC1OC(n2cnc3c(N)ncnc32)C(O)C1O (centres undefined)	44.6%
CCCOP(=O)(OCCC)C(=O)Nc1ccc(Br)cc1	25%
[Cl][Pt][Cl].c1ccc([PH+](c2ccccc2)c2ccccc2)cc1.c1ccc([PH+](c2ccccc2)c2ccccc2)cc1	-1.6%
CN(C)c1ccc(C=O)cc1.[C-]#[O+].[C-]#[O+].[C-]#[O+].[Cr]	-18.4%
CN(C)c1ccc([N+](=O)[O-])c([N+](=O)[O-])c1	-12.4%
CC1(C)CN=C(Nc2ccc(Cl)cc2)S1	-10.7%
N[C@@H](Cc1ccc2oc3cc(=O)c4ccccc4c-3nc2c1)C(=O)O	28.8%
CC1=CC(=O)C2=C(C)C[C@H](O)[C@@H]3[C@H](OC(=O)[C@H]3C)[C@@H]12	6.25%
CCOP(=O)(OCC)C(O)c1ccc(Cl)cc1 (centres undefined)	22.3%
c1ccc(N=Nc2ccccc2)cc1	-5.15%
CNC(=O)N1CN(c2ccccc2)C2(CCN(CCCC3(c4ccc(F)cc4)OCCO3)CC2)C1=O	8.3%
O=C1C(=C([O-])c2ccccc2)C(=O)c2ccccc21.O=C1C(=C([O-])c2ccccc2)C(=O)c2ccccc21.[Fe+2]	28.1%
C[C@]12CCC(=O)C=C1CC[C@@H]1[C@@H]2CC[C@]2(C)C(=O)[C@H](n3ccnc3)C[C@@H]12	-1.2%

Compound	growth inhibition
Cc1cc(C(C)(C)C)ccc1O	28.2%
[NH-]C(CCC(N)=O)C(=O)O.[NH-]C(CCC(N)=O)C(=O)O.[Pd+2] (centres undefined)	-1.1%
CC1C(C)(C)P(=O)(Oc2ccc3ccccc3c2)C1(C)C (centres undefined)	94.4% (active)
c1ccc(-c2ccc[n+](CC[n+]3cccc(-c4ccccn4)c3)c2)nc1	-0.1%
O=C(O)C(O)CO.[Pb] (centres undefined)	-15.7%
Cc1ccc(S(N)(=O)=O)cc1 (tested in a mixture with another compound)	29.4%
Cc1ccc2nc(CCl)[nH]c2c1	-18.1%
CCCCS(=O)(=O)C(c1ccccc1)c1ccccc1	96.5% (active)
CCOP(=O)(OCC)/C(C#N)=C/C=C/c1ccco1	-40.1%
OC1(C#[C][Hg][C]#CC2(O)CCCCC2)CCCCC1	97.4% (active)
CCOc1cc(CCNC)c2c(ccc3ccc(OC)c(O)c32)c1OC	-7.2%
Oc1cc(Cl)ccc1Cl	99% (active)
C[C@]12CC[C@H]3[C@@H](CCC4=C(Br)C(=O)CC[C@@H]43)[C@@H]1CC[C@@H]2O	2.5%
COc1cc(C=Nc2ccc(C(=O)O)c(O)c2)ccc1N(CCCl)CCCl	-3.95%
Cc1cc2oc(=O)c3c(c2c(O)c1CN1CCOCC1)CCCC3	18.1%
CC1=C(C)C(=O)O[C@@H]([C@](C)(O)[C@]2(O)CC[C@@]3(O)[C@@H]4C[C@H]5O[C@]56[C@@H](O)C=CC(=O)[C@]6(C)[C@H]4CC[C@]23C)C1	20.1%
CC(C)/C=C/C1(C(C)C)C(=O)NC(=O)NC1=O	3.9%
COC(=O)C(Cl)Cl	-5.6%
NC(=O)c1cc(N(CCCl)CCCl)c([N+](=O)[O-])cc1[N+](=O)[O-]	18.6%

Reference: PubChem BioAssay (NCI)
